TEAD-YAP inh: TEAD-YAP interaction inhibition; HEK-TIYL cells, TEAD-Gal4/YAP UAS-luciferase luminescence; inhibition, % at 9.12 µM; hit rate 1.4% among 640,000; in the data active = inhibition above about 32%
GPR151 activ: activates the human receptor GPR151 | hit rate 1% among 650,000 | AID 1508602 | PathHunter beta-arrestin GPR151 cells, luminescence | Q8TDV0 | activation, % at 11.2 µM; in the data active = activation above about 4.9%
Target sequence (Q8TDV0 whole entry, looked up): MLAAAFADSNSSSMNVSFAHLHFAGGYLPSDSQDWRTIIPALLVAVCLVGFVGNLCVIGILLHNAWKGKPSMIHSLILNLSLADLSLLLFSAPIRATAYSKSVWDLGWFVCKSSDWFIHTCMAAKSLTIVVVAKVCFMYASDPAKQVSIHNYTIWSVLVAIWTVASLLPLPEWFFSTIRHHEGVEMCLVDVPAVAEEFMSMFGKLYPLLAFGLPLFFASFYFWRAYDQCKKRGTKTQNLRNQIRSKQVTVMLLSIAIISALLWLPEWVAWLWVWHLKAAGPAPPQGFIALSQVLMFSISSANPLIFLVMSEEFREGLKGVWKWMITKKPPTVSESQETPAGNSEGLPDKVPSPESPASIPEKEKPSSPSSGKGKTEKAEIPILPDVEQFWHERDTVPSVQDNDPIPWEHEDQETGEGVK
FBW7 act: activators of human E3 ligase FBW7; normalized activity (activation), % at 26.1 µM; AlphaScreen FBW7–phospho-cyclin E peptide binding, activator screen; hit rate 0.13% among 650,000; Q969H0; in the data active = normalized activity above about 1.9%;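 note: purified mutant Fbw7 with reduced substrate affinity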
MITF primary: human MITF inhibition, primary screen; O75030; AlphaScreen MITF homodimerization, bead proximity signal; inhibition, % at 2.6 µM; hit rate 0.91% among 650,000; AID 1259374; in the data active = inhibition above about 50%
Of the large screens only hits and unclear results are named; the others gave an inactive call. In the library only some 3.5% were active in any assay of this set; here they are far more common.

COc1cc(Cl)c(C)cc1NC(=O)c1cn(-c2ccc(C)c(C)c2)c(=O)c2ccccc12	none
CCOCCCNC(=S)N1CCC(NC(=O)c2ccc(C)cc2)CC1	none
O=C(NCC1Cc2c(F)ccc(-c3ccc(C(=O)C4CC4)cc3)c2O1)c1cnsn1 (stereo unspecified)	TEAD-YAP inh 55.9
COc1ccc(/C=N/NC(=O)c2cc(-c3ccc(OC)cc3)n[nH]2)cc1	TEAD-YAP inh 32.8
COc1ccc(CNC(=O)CCc2nnc(C(OC)c3ccccc3)o2)cc1 (stereo unspecified)	none
COc1ccccc1N(C=O)/C=C1\Sc2ccccc2C1=O	TEAD-YAP inh 55
Cc1ccc(-n2c(/C=C/c3coc4ccc(Cl)cc4c3=O)nc3ccccc3c2=O)cc1	none
O=C(Nc1nc(-c2ccccc2)cs1)c1ncn[nH]1	none
O=C1CCCC2=C1C(c1ccc(O)cc1)Nc1ccc(C(=O)c3ccccc3)cc1N2 (stereo unspecified)	TEAD-YAP inh 34
CCCNC(=O)c1ccccc1NC(=O)c1ccc(OC)cc1	none
COc1cc(Cn2c(-c3nonc3N)nc3ccccc32)ccc1C	TEAD-YAP inh 51
Cc1ccc([N+](=O)[O-])c(OCCN2CCNCC2)c1	none
NC(=S)N/N=C/c1cccc(/C=N/NC(N)=S)c1	none
C/C(=N\NC(N)=S)c1cc(Cl)sc1Cl	TEAD-YAP inh 33.3
COc1ccc(CC(=O)NCc2ccc(F)cc2)cc1	TEAD-YAP inh 46
CN1C(=O)C(=Cc2ccco2)C(=O)N(C)C1=S	MITF primary 70.7
CC(=O)Nc1ccc(Nc2nc(Nc3ncccn3)nc3c2ncn3-c2ccsc2)cc1	TEAD-YAP inh 50
Fc1ccc(Nc2nc3nonc3nc2Nc2ccc(F)cc2F)c(F)c1	TEAD-YAP inh 90
COc1ccc(-n2c(=S)[nH]c3cc(C(=O)N4CCOCC4)ccc3c2=O)c(OC)c1	none
C=CCn1c(C)cc(C2=NNC(=NC3CC3)SC2)c1C	TEAD-YAP inh 95
O=C(Nc1nnc(S(=O)(=O)N2CCc3ccccc32)s1)c1ccco1	none
COc1ccc(Br)cc1C1C=C(c2cccs2)Nc2nnnn21 (stereo unspecified)	TEAD-YAP inh 42
CCC(Sc1nc2ccsc2c(=O)n1Cc1ccccn1)C(=O)Nc1ccc(C)c(Cl)c1 (stereo unspecified)	none
Cc1ccc(Nc2nc(N3CCOCC3)c3ccccc3n2)cc1	none
O=C(CCl)N(CC1=CCSC1)c1ccccc1	TEAD-YAP inh 47
Cc1ccc(Nc2nc(CSc3nnc(N)s3)cs2)cc1	TEAD-YAP inh 44
COc1cc(OC)cc(-c2nc(-c3ccccc3)no2)c1	none
CCOc1cc(/C=C2\N=C(c3cccc(C)c3)OC2=O)ccc1OC(C)=O	none
O=CC12c3ccccc3C(c3ccccc31)C1C(=O)N(c3ccccc3)C(=O)C12 (stereo unspecified)	none
CC(C)OCC(O)CN1CCN(c2ccccc2F)CC1 (stereo unspecified)	none
Cc1c(Br)c(O)c(Br)c2sc(=O)oc12	MITF primary 78.8
CCCNc1nc(-c2c(C)nn(C)c2C)nc2c1ncn2CCN1CCCC1=O	none
COCCNC(=O)c1cc2c(=O)n3ccccc3nc2n(Cc2ccco2)c1=N	none
O=C(Cc1ccccc1)NC(c1ccccc1Cl)c1ccc2cccnc2c1O (stereo unspecified)	TEAD-YAP inh 84
COC(=O)CN(c1cc(OC)ccc1OC)S(=O)(=O)c1ccc(C)cc1	TEAD-YAP inh 44
COc1ccc(OCC(O)Cn2c(C)nc3ccccc32)cc1 (stereo unspecified)	TEAD-YAP inh 44
O=C(CSc1ccc(Sc2ccc(SCC(=O)NC3CC3)cc2)cc1)NC1CC1	TEAD-YAP inh 34.1
CN1CCN(CCOCCOc2c(Cl)cc(Cl)cc2Cl)CC1	none
OCCNc1c2ccccc2nc2ccccc12	TEAD-YAP inh 71
CC(NC(=O)CCl)C1COc2ccccc2O1 (stereo unspecified)	TEAD-YAP inh 37
COc1ccccc1NC(=O)c1c(NCc2cccs2)sc2c1CCC2	none
COc1ccc(OC)c(-n2c(C)cc(/C=C3/C(=N)N4C=C(C)SC4=NC3=O)c2C)c1	TEAD-YAP inh 47.1
C=CCc1ccc(OCCNC2CCCC2)c(OC)c1	none
Nc1cccc(-c2nc(NCCc3ccc(O)cc3)c3ncn(-c4ccsc4)c3n2)c1	TEAD-YAP inh 56
Fc1ccc(-n2ncc3c(N4CCCCCC4)ncnc32)cc1	none
COc1cccc(CNS(=O)(=O)c2ccc3c(c2)SCCN3C(C)=O)c1	none
COc1cc(C(=O)Nc2ccc(F)cc2)c(Br)c(OC)c1OC	none
O=[N+]([O-])c1cccc(-c2nc(-c3ccccc3Cl)no2)c1	FBW7 act 2.1
COc1ccc(CNC(=O)CN(Cc2ccccc2)S(=O)(=O)c2ccc(OC)c(OC)c2)cc1	none
Cc1ccc2c(COC(=O)Cn3cnnn3)cc(=O)oc2c1C	none
CC1(C)CC(=O)C2=C(C1)Nc1ccccc1N1C(=O)c3ccccc3C21 (stereo unspecified)	none
O=C(/C=C/Nc1ccccc1O)c1ccco1	none
Cc1ccc(Oc2nc3c(C)cccn3c(=O)c2/C=C(\C#N)C(=O)NC2CCCC2)cc1	none
CN1CC[C@@H](Oc2cc(C(=O)Nc3ccc4[nH]ncc4c3)ccn2)C1	TEAD-YAP inh 52.3
COC(=O)c1c2c(n3cc4ccccc4cc13)C(=O)c1ccccc1C2=O	MITF primary 87.0
CCOc1ccccc1C(=O)N/N=C/c1cc([N+](=O)[O-])cc(OC)c1O	none
COc1ccccc1NC(=O)CCc1nc(-c2ccc(C(C)(C)C)cc2)no1	TEAD-YAP inh 71.1
CS(=O)(=O)c1ccccc1C(=O)Nc1ccc(F)c(Cl)c1	none
CCOc1ccc(/C=C/C(=O)Nc2ccc(C)cc2)cc1	none
COc1cc(NC(=O)c2ccc(-c3ccc(N4CCN(C)CC4)cc3)s2)cc(OC)c1OC	TEAD-YAP inh 62
COC(=O)CN1C(=O)S/C(=C/C=C/c2ccccc2[N+](=O)[O-])C1=O	none
Cc1ccc(C2=NC(C)(C)N=C2SCC(=O)Nc2ccc3c(c2)OCCO3)cc1	FBW7 act 3.7
O=C(c1n[nH]c(=O)c2ccccc12)N1CCN(c2cccc(Cl)c2)CC1	TEAD-YAP inh 55
Cc1ncn(-c2ccc(Nc3ncc4cccc(-c5ccccc5F)c4n3)cc2)n1	none
O=C(/C=C/c1ccc2c(c1)OCCO2)c1ccccc1	none
CCCCN(C)c1ncnc(N)c1[N+](=O)[O-]	TEAD-YAP inh 41
O=C1CN(S(=O)(=O)c2ccc3[nH]c4c(c3c2)CCCC4)c2ccccc2N1	TEAD-YAP inh 62
CCCCC(C)(C)[C@H](O)/C=C/[C@H]1C=CC(=O)[C@@H]1CCCCCCC(=O)O	none (no result: TEAD-YAP inh, FBW7 act)
CC(C)OCCCNCc1c(C(=O)O)n(Cc2ccccc2Cl)c2ccccc12	none
CC(=O)Nc1nc2ccccc2n1Cc1ccccc1Cl	TEAD-YAP inh 32.6
COc1cccc(C2Nc3ccc(C(=O)O)cc3C3C=CCC32)c1 (stereo unspecified)	MITF primary 65.3
O=C(N/N=C/c1ccc([N+](=O)[O-])cc1)c1n[nH]c2c1CCC2	TEAD-YAP inh 54
CC(C)(C)OC(=O)N/N=C\c1cccc(/C=N/NC(=O)OC(C)(C)C)c1	TEAD-YAP inh 64.7
